Experimental findings from PubChem BioAssay AID493162 (ICCB-Longwood Screening Facility, Harvard Medical School, 2011) are described below.

The campaign covered roughly 46,000 compounds. About 430 (0.93%) were called active. Cut-off read from the data, not from the text of the source: active = normalized absorbance mostly below about 85% (no sharp cut-off); inactive = mostly above about 86%. The entries come from a sample that favours actives as a whole.

The test system of this assay is Vaccinia virus DNA polymerase (E9) processive complex. As to the kind of experiment: vaccinia E9 polymerase processive synthesis inhibitors, primary screen, biochemical, absorbance (AID 493162). As to conditions: in vitro processive DNA synthesis, absorbance read-out; active compounds read low; concentration not given here.
Regarding `CCOc1cccc(NC(=O)c2cc(=O)c3ccccc3o2)c1`, the normalized absorbance is 100% (inactive).
Turning to `O=C1c2ccccc2-c2nn(CC(=O)N3CCOCC3)c3cccc1c23`, the normalized absorbance is 92.9% (inactive).
Turning to `CCN1C(=O)/C(=C/C=C/c2ccco2)C(=O)NC1=S`, the normalized absorbance was 64.7% (active).
Next, `CC[n+]1c(C)n(-c2ccccc2)c2ccc(N)cc21`: 99.4% (inactive); `Cc1ccc(S(=O)(=O)N2CCCC(n3cccc3)C2)cc1` (stereo not given): 117% (inactive); `O=P(O)(CN1CCCCCC1)C1Cc2ccccc2C1`: 84.6% (inactive).
As for `CC(c1ccco1)N(C(=O)c1cccnc1Cl)c1ccccn1` (stereo not given), the normalized absorbance is 97.4% (inactive).
For the compound `CCn1c(=NC(=O)C2CC2)sc2cc(Cl)ccc21`, the normalized absorbance was 71.3% (inactive).
Take `CCN1CCCC1CNC(=O)c1cc2c(=O)n(C)c3ccccc3c2n1C` (stereo not given): the normalized absorbance was 51.4% (active).
With `CCN1CCN(CCNC(=O)c2ccc3c(c2)NC(=O)/C(=C\c2cccc(Cl)c2)S3)CC1`, the normalized absorbance was 79.8% (inactive).
With `O=C(Nc1ccc2nc(SCC(=O)N3CCc4ccccc43)sc2c1)c1ccccc1Cl`, the normalized absorbance is 100% (inactive).
In the case of `Cc1ccccc1NC1=NC2(CCCCC2)N=C(N)N1`, the normalized absorbance is 100% (inactive).
Consider `Cc1ccc(S(=O)(=O)NCc2ccc(C(=O)NC3CCC(C)CC3)cc2)cc1` (stereo not given), for which the normalized absorbance was 99% (inactive).
`NNc1cccc(Cl)n1`: the normalized absorbance was 78.5% (active).
`C=CCN1C(=O)/C(=C/c2ccc3c(c2)n(C)c(=O)n3C)C(=O)NC1=S`: the normalized absorbance is 100% (inactive).
The result for `Cc1nc(SCC(=O)c2ccc(Cl)cc2)c(C#N)c(C)c1C` reads 99.7% (inactive); that for `C=CCn1c(SCC(=O)Nc2nnc(CC)s2)nnc1-c1cccs1`, 99.4% (inactive).
Consider `O=c1[nH]c(=S)[nH]cc1S(=O)(=O)c1ccc(F)cc1`, for which the normalized absorbance is 99.5% (inactive).
Next, `COc1ccc(NC(=O)C(C)n2cccc2)cc1` (stereo not given): 102% (inactive); `CCn1c(CNC(C)=O)nc2ccccc21`: 101% (inactive); `O=C1C2CC3CC1CC(C(=O)O)(C3)C2`: 61.8% (active).
With `CC(NC(=O)Nc1ccc2c(c1)N(C)C(=O)c1ccccc1S2)c1ccccc1` (stereo not given), the normalized absorbance was 110% (inactive).
The result for `CSC1=NCCN1S(=O)(=O)c1ccc(Br)cc1` reads 110% (inactive).
For the compound `Cc1cc(-c2cn(/N=C/c3ccc(Cl)cc3Cl)c(N)n2)c(C)s1`, the normalized absorbance was 97.6% (inactive).
Next, `CN1CCN(c2nc(NCC3CCCO3)c3ccccc3n2)CC1` (stereo not given): 98.7% (inactive); `c1ccc2c(c1)[I+]c1ccccc1-2`: 15.1% (active); `COc1cccc2c1C(=O)C1C(O)=C3C(=C(O)C1C2=O)C[C@@](O)(C(=O)CO)C[C@@H]3OC1CC(N)C(O)C(C)O1` (stereo not given in full): 7.8% (active).
The result for `Cc1ccc(C)n1-c1nn(S(C)(=O)=O)c2cccc(F)c12` reads 92.7% (inactive).
For the compound `O=C(Nc1nccs1)c1cc(=O)c2ccccc2o1`, the normalized absorbance is 101% (inactive).
The result for `Nc1ccc(-c2nc3ccccc3[nH]2)c(N)c1` reads 99.3% (inactive); that for `Cc1c(C(=O)NCCCN2CCCCCC2)oc2ccc3nc(N(C)C)sc3c12`, 64.3% (active); that for `COc1cccc2c(=O)n(CC(=O)NCc3ccccc3)ccc12`, 90% (inactive).
Regarding `Cc1cc2cc(CNS(=O)(=O)N(C)C)ccc2n1C`, the normalized absorbance was 101% (inactive).
The result for `Cc1ccc(N2NC(=O)/C(=C/C=C/c3ccco3)C2=O)cc1C` reads 99.9% (inactive); that for `CC(C)(C)c1cc(C(F)(F)F)n2ncnc2n1`, 99.9% (inactive); that for `C/C(C#N)=C(/N)c1ccccc1`, 104% (inactive).
The result for `CCOC(=O)CSc1nc(N)c2c3c(sc2n1)CCC3` reads 95.7% (inactive).
Consider `N#Cc1ccccc1NC(=O)CSc1ccccc1`, for which the normalized absorbance is 105% (inactive).
As for `COC(CN(C)C(=O)c1cc2c(Cl)nc3ccc(C)cc3c2s1)OC`, the normalized absorbance was 80.2% (inactive).
Take `Cc1nnc(SCC(=O)O)[nH]c1=O`: the normalized absorbance was 96.1% (inactive).
With `O=C(O)c1ccccc1-c1ccccc1C(=O)Nc1nccs1`, the normalized absorbance was 70.1% (inactive).
The result for `COc1ccc(C(=O)N2CCN(c3ccc(N4CCOCC4)nn3)CC2)cc1` reads 101% (inactive).
In the case of `CCOC(=O)c1cnc2c(C)c(C)ccc2c1NCCCN(C)C`, the normalized absorbance is 39.1% (active).
The result for `Cc1cc(S(=O)(=O)N2CCN(Cc3ccccc3)CC2)c(C)cc1Cl` reads 71.9% (inactive).
Next, `O=C(c1ccc(Cl)cc1Cl)n1c(=O)oc2cc(S(=O)(=O)N3CCCCC3)ccc21`: 101% (inactive); `CC(C)=CCC(O)C1=CC(=O)c2c(O)ccc(O)c2C1=O` (stereo not given): 81.9% (active); `CC(C)Nc1nc(-c2ccccc2O)nc2ccccc12`: 102% (inactive).
Regarding `O=C(O)CCc1cccnc1`, the normalized absorbance is 102% (inactive).
Regarding `CCOc1ccc(C(=O)Nc2nc3c(OC)cccc3s2)cc1`, the normalized absorbance was 106% (inactive).
As to `COC(=O)c1c(NC(=O)c2ccc(OC)cc2)sc2c1CCN(C(C)C)C2`, the normalized absorbance is 56.5% (active).
In the case of `O=C(O)CSc1ccc2ccccc2c1Br`, the normalized absorbance was 85.4% (active).
For the compound `COc1ccc(-n2nc(C(=O)NCC3CCCO3)c3c4ccccc4n(C)c3c2=O)cc1` (stereo not given), the normalized absorbance was 103% (inactive).
Regarding `CC[N+](C)(CC)CCC[n+]1c(-c2ccccc2)c2cc(N)ccc2c2ccc(N)cc21`, the normalized absorbance was 8.9% (active).
Next, `C=CCN(C(=O)c1cccc2c1SCCC2=O)c1ccccc1`: 113% (inactive).
On to `Cc1cc(C)n(-c2nc(-c3cccnc3)nc3ccccc23)n1`, for which the normalized absorbance is 85.7% (inactive).
Take `CCCn1c[n+](CC(=O)C(C)(C)C)c2ccccc21`: the normalized absorbance is 101% (inactive).
`CCOc1ccc(OCC)c(NC(=O)CCS(=O)(=O)c2ccc(C)cc2)c1`: the normalized absorbance is 91.4% (inactive).
Next, `O=S(=O)(c1cccc2cccnc12)N1CCN(c2cccc(Cl)c2)CC1`: 101% (inactive).
Next, `Cc1cc(C(=O)OCC(=O)N2C(C)CCCC2C)c2ccccc2n1` (stereo not given): 106% (inactive).
With `CCOC(=O)c1c(NC(=O)C(C)Sc2ncccn2)sc2c1CCC2` (stereo not given), the normalized absorbance was 91.9% (inactive).
On to `COc1ccc(C2CC(=O)n3nc(-c4ccccc4)nc3S2)cc1OC` (stereo not given), for which the normalized absorbance was 100% (inactive).
For the compound `C=CCn1c(-c2ccccc2)csc1=Nc1ccc(O)cc1`, the normalized absorbance was 100% (inactive).
`COc1ccc(-c2nc(NCC3CCCO3)c3ccccc3n2)cc1` (stereo not given): the normalized absorbance was 66.4% (active).
Next, `O=C(N=C1SC2CS(=O)(=O)CC2N1c1ccccc1)c1ccccc1` (stereo not given): 112% (inactive); `Cc1ccc(NCC(O)c2ccc(Cl)cc2)cc1` (stereo not given): 102% (inactive).
As for `Cc1cc(C)cc(Oc2coc3c(CN4CCCCCC4)c(O)ccc3c2=O)c1`, the normalized absorbance was 100% (inactive).
Consider `CCc1ccccc1Nc1cc(C(=O)NCC2COc3ccccc3O2)c2ccccc2n1` (stereo not given), for which the normalized absorbance is 99.1% (inactive).
Next, `ClCc1csc(-c2ccccc2)n1`: 96.4% (inactive); `O=C(O)CCCC(=O)Nc1ccccn1`: 98.3% (inactive); `C[N+](C)(C)CCOC(=O)c1ccccc1`: 99.6% (inactive).
The result for `CCOC(=O)c1c(C)oc2ccc(OC(=O)c3ccco3)cc12` reads 99.5% (inactive); that for `CC(=O)N1CCc2c(sc(NC(=O)C(C)C)c2C(N)=O)C1`, 119% (inactive).
Next, `CCOc1ccc2nc(NC(=O)C3CC3)sc2c1`: 100% (inactive); `O=C(O)CC(c1ccccc1)c1cc(Cl)ccc1O` (stereo not given): 73.5% (active).
With `O=C(NCc1ccccc1Cl)C1(c2ccccc2)CCCC1`, the normalized absorbance is 97.8% (inactive).
The result for `Oc1ccccc1-c1nnc2n1CCC2` reads 102% (inactive).
Turning to `Brc1ccccc1C1OCC2(CO1)COC(c1ccccc1Br)OC2` (stereo not given), the normalized absorbance is 100% (inactive).
For the compound `COc1ccc(C(=O)CSC2=C(C#N)C(c3cccs3)CC(=O)N2)cc1` (stereo not given), the normalized absorbance is 101% (inactive).
With `CNC(=O)Nc1ccc(C(=O)NC)cc1`, the normalized absorbance is 101% (inactive).
Consider `Cc1ccc2cc(CCNC(=O)CCC3CCCC3)c(=O)[nH]c2c1`, for which the normalized absorbance is 101% (inactive).
For the compound `FC(F)(F)c1cccc(Oc2cnc3ccccc3n2)c1`, the normalized absorbance was 95.2% (inactive).
The result for `COc1ccc(-c2cc(-c3ccccc3)nc(SCC(N)=NC#N)c2C#N)cc1` reads 100% (inactive).
For the compound `CC(=O)Nc1sc(C)nc1-c1ccccc1`, the normalized absorbance is 99.1% (inactive).
For `Cc1ccc(S(=O)(=O)N2CCCC(C(=O)N(C)c3ccccc3)C2)cc1` (stereo not given), the normalized absorbance was 101% (inactive).
Next, `CC(=O)N1CC(C)Oc2cc(S(=O)(=O)N(C)Cc3ccccc3)ccc21` (stereo not given): 103% (inactive); `O=C(O)CCc1nnc2ccc(N3CCCC3)nn12`: 103% (inactive).
In the case of `NC(=O)C(Cc1ccccc1)NC(=O)C12CC3CC(CC(C3)C1)C2` (stereo not given), the normalized absorbance is 72.6% (inactive).
For `CC(C)(C)c1cn2c3ccccc3nc2n1CCCO`, the normalized absorbance was 96.5% (inactive).
Next, `O=C(NCCN1CCCc2ccccc21)c1cc(-c2cccs2)nc2ccccc12`: 96.3% (inactive); `S=c1cc(-c2ccccc2)oc(-c2ccccc2)c1`: 99.9% (inactive); `O=C(O)c1ccc(N=Cc2ccc(OC(=O)c3sc4ccccc4c3Cl)cc2)cc1`: 100% (inactive).
The result for `CCc1nc2ccccc2n1CC(=O)N(c1ccccc1)C(C)C` reads 99.6% (inactive); that for `CC12CCC3C(CC=C4CC(OC5CCCCO5)CCC43C)C1CCC2=O` (stereo not given), 100% (inactive); that for `O=C(Nc1nc(-c2ccc(Cl)s2)cs1)C1=COCCO1`, 98.9% (inactive).
Take `CCCCn1c(CCCNC(=O)CC)nc2ccccc21`: the normalized absorbance is 98.7% (inactive).
Consider `COc1ccc(Cl)cc1-n1c(SCc2cccc(Cl)c2)nnc1-c1cc2occc2n1C`, for which the normalized absorbance was 108% (inactive).
As to `CCS(=O)c1nc2c(Br)cccc2[nH]1` (stereo not given), the normalized absorbance is 94.1% (inactive).
For the compound `CC(=Nc1ccc(N(C)C)cc1)C1=C(O)c2ccccc2C1=O`, the normalized absorbance is 103% (inactive).
`c1ccc(-c2cc(NCC3CC3)n3cnnc3n2)cc1`: the normalized absorbance is 98.2% (inactive).
Take `CC(C)Oc1cccc(NC(=O)Cc2ncc(C(F)(F)F)cc2Cl)c1`: the normalized absorbance is 103% (inactive).
In the case of `O=C(Nc1ccc(-c2nc3ccccc3o2)cc1)c1ccc(Oc2ccccc2)cc1`, the normalized absorbance was 100% (inactive).
Next, `COc1ccc(C2C=C(c3ccccc3)NC(=O)C2C#N)cc1` (stereo not given): 94.4% (inactive); `Fc1ccc(CNCc2ccccn2)cc1`: 105% (inactive); `COc1ccc(/C=N/n2c(C)cc(C)cc2=O)cc1`: 100% (inactive).
In the case of `Cc1nc2sc(C(c3ccc(F)cc3)N3CCC(O)CC3)c(O)n2n1` (stereo not given), the normalized absorbance was 101% (inactive).
